# PMC7862700, “An all-to-all approach to the identification of sequence-specific readers for epigenetic DNA modifications on cytosine”
# Tests used:
# Assay in all cases: DAPPL (digital affinity profiling via proximity ligation, sequencing); 10 mM Tris-HCl pH 7.5, 50 mM NaCl, 1 mM DTT, 4% glycerol, room temperature, 30 min; GST-TFs on glutathione beads, 16-mer random dsDNA library, 0.1% formaldehyde crosslink after washing; high values mean tight binding
# Conditions in all cases: protein: recombinant; tags: N-terminal GST; dsDNA, one strand shown
# ELK1 = molecular target: T1, ELK1 (Homo sapiens, UniProt P19419 1-428)
# T1 sequence: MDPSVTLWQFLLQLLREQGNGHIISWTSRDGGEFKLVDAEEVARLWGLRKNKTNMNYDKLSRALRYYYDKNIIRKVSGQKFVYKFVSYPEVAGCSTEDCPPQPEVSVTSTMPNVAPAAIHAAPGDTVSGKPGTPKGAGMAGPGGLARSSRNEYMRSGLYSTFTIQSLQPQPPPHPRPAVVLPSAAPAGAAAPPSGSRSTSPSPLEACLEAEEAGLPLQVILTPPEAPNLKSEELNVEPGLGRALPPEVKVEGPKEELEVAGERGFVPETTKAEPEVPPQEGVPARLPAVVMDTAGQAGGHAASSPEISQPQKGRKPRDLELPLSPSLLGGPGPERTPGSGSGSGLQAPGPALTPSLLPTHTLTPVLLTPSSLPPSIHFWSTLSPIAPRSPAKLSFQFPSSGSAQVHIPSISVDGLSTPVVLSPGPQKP
# Outline: (§1)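 Yeast served to express human transcription factors as GST fusions, which were then captured on glutathione beads and labelled with DNA barcodes. Pooled with a tag-only sample, they were incubated with 200 nmole of a 16-mer random double-stranded DNA library for 30 min at room temperature in Tris/NaCl/DTT/glycerol buffer, washed, crosslinked with 0.1% formaldehyde, ligated by proximity, amplified by PCR and sequenced. Dividing each hexamer's read frequency for a factor by its frequency for the tag-only sample gives the binding signal.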
# GABPA = molecular target: T2, GABPA (Homo sapiens, UniProt Q06546 1-454)
# T2 sequence: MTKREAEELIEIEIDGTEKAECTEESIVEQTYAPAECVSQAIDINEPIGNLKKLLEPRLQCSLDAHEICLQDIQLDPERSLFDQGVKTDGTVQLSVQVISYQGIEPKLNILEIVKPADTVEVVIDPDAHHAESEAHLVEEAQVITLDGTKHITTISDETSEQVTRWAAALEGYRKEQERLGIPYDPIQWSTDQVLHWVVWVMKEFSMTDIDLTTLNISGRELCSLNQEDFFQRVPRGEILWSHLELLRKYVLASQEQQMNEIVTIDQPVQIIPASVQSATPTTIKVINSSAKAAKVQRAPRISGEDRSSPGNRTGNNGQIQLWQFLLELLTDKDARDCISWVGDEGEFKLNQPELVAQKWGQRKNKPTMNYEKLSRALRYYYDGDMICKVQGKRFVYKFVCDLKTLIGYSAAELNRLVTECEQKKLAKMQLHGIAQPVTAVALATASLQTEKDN
# Outline: as §1
# ELF1 = ELF1 (Homo sapiens, UniProt P32519 1-619)
# ELF1, sequence (P32519 whole entry): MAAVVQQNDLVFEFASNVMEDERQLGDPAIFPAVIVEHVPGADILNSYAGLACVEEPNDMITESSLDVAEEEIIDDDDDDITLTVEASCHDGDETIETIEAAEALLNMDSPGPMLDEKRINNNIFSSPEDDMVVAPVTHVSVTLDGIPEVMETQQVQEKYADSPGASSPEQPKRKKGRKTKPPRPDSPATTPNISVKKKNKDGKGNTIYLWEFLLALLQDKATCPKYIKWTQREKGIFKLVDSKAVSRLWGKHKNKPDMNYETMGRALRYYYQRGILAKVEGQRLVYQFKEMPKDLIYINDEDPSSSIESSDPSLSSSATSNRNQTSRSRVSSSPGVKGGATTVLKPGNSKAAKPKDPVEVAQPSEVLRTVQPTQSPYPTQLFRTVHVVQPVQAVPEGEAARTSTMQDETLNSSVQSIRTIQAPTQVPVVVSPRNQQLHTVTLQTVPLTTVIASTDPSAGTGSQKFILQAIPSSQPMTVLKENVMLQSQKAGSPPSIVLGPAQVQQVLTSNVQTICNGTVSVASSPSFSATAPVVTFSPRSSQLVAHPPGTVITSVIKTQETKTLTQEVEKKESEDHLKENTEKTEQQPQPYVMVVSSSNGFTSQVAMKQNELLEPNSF
# Outline: as §1
# EHF = molecular target: T3, EHF (Homo sapiens, UniProt Q9NZC4 1-300)
# T3 sequence: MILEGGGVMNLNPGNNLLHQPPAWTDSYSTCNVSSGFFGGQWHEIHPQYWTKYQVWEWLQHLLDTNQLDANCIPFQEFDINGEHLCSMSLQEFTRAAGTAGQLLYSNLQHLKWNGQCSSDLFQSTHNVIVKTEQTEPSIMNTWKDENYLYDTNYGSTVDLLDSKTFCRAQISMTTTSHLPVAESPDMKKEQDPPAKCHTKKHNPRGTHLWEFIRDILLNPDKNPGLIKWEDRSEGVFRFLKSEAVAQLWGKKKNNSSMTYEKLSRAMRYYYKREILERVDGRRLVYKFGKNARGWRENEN
# Outline: as §1
# SPIB = SPIB (Homo sapiens, UniProt Q01892 1-262)
# SPIB, sequence (Q01892 whole entry): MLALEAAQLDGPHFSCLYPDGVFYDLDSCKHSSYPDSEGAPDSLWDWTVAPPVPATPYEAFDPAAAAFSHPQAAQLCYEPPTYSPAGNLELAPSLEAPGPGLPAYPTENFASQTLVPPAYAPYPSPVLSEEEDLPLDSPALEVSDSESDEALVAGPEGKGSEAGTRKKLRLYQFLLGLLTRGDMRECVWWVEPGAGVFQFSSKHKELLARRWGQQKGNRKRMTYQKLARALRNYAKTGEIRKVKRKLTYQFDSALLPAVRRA
# Outline: as §1
# ELK3 = molecular target: T4, ELK3 (Homo sapiens, UniProt P41970 1-407)
# T4 sequence: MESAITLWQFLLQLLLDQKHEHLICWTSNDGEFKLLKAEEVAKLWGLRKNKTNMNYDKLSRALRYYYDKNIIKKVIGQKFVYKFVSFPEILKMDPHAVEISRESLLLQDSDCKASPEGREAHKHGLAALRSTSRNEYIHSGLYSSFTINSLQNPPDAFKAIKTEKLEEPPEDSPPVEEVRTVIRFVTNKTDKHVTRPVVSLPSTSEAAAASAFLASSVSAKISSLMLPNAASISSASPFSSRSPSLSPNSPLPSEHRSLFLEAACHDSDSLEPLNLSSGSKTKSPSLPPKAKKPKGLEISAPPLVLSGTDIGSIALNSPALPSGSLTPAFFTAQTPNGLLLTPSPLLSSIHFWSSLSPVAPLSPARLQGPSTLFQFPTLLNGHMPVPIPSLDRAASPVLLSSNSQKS
# Outline: as §1
# ELF4 = ELF4 (Homo sapiens, UniProt Q99607 1-663)
# ELF4, sequence (Q99607 whole entry): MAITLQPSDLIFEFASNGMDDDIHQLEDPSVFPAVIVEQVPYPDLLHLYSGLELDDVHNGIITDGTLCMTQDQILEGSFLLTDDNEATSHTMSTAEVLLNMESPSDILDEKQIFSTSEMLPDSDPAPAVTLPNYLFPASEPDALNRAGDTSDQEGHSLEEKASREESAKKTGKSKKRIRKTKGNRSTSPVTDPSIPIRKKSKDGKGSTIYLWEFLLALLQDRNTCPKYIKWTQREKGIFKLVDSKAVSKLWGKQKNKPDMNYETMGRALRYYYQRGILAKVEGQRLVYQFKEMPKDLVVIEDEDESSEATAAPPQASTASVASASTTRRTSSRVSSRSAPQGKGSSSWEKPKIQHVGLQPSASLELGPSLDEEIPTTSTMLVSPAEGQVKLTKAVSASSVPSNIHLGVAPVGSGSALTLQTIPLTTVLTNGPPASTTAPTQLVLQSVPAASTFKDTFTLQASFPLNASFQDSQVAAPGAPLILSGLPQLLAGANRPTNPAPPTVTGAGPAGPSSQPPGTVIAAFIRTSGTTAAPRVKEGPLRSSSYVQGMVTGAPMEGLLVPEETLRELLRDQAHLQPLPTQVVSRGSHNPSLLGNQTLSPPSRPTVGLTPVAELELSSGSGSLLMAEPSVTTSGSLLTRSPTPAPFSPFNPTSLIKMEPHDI
# Outline: as §1
# ELK4 = molecular target: T5, ELK4 (Homo sapiens, UniProt P28324-2 1-405)
# T5 sequence: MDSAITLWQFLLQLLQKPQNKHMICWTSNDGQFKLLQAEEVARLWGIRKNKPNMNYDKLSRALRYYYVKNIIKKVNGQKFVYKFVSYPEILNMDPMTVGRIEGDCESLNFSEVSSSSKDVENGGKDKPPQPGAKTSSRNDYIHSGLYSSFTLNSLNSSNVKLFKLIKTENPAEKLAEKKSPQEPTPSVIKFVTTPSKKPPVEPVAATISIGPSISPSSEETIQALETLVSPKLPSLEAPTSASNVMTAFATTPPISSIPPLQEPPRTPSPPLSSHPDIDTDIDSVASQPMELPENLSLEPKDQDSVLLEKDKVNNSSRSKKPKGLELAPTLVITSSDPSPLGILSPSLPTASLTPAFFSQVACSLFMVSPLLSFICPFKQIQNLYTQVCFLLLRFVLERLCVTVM
# Outline: as §1
# ETV2 = molecular target: T6, ETV2 (Homo sapiens, UniProt O00321 1-342)
# T6 sequence: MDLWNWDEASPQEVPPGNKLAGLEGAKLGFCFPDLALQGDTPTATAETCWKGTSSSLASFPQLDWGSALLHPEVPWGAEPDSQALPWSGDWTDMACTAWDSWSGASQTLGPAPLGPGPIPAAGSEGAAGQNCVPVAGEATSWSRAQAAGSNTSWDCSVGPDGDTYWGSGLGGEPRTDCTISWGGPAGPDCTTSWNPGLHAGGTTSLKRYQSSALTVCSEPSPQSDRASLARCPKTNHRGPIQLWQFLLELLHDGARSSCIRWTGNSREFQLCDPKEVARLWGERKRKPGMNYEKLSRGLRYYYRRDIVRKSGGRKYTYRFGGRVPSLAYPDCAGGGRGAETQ
# Outline: as §1
# ELF3 = molecular target: T7, ELF3 (Homo sapiens, UniProt P78545 1-371)
# T7 sequence: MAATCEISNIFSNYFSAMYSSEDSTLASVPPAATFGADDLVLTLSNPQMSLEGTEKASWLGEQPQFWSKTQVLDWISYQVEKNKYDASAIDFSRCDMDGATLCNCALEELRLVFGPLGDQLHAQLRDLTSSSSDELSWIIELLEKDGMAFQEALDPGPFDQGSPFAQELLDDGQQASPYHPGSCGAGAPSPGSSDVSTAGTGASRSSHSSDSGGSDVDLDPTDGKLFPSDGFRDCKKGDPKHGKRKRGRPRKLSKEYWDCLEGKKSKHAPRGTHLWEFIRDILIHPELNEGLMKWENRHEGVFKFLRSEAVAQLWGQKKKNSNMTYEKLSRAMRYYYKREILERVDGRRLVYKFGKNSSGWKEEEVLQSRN
# Outline: as §1
# ERF = molecular target: T8, ERF (Homo sapiens, UniProt P50548 1-548)
# T8 sequence: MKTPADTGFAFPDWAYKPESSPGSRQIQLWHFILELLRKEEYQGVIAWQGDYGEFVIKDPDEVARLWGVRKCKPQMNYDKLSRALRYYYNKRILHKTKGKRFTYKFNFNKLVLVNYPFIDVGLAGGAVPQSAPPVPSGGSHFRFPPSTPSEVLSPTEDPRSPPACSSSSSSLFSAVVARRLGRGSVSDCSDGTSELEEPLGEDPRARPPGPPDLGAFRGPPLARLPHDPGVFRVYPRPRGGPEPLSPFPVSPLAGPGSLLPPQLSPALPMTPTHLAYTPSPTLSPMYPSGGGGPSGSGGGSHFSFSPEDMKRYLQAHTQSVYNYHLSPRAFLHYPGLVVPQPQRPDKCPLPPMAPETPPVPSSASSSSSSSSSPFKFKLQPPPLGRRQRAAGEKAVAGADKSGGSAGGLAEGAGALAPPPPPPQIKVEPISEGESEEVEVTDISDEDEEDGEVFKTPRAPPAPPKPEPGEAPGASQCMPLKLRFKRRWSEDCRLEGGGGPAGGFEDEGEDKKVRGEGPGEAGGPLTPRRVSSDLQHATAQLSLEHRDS
# Outline: as §1
# ETV3L = molecular target: T9, ETV3L (Homo sapiens, UniProt Q6ZN32 1-361)
# T9 sequence: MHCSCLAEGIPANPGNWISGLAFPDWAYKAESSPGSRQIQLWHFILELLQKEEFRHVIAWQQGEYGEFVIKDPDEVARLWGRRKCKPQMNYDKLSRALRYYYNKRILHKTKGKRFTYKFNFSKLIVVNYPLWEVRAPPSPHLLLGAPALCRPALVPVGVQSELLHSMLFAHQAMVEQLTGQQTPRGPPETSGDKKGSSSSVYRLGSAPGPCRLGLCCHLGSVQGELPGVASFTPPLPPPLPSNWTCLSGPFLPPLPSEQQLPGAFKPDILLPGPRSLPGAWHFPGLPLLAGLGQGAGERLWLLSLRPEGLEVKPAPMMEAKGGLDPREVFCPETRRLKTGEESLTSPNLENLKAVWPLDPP
# Outline: as §1
# ETV7 = molecular target: T10, ETV7 (Homo sapiens, UniProt Q9Y603 1-341)
# T10 sequence: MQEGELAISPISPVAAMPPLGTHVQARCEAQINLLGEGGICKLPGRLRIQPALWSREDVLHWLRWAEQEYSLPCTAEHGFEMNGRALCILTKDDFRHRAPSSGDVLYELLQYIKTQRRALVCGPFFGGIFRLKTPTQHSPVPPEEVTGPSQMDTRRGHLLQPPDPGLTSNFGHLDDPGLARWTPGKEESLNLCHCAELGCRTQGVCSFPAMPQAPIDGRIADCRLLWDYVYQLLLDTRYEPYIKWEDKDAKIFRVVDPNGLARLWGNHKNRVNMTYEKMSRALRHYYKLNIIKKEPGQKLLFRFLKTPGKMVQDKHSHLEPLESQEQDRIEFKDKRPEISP
# Outline: as §1
# ETV6 = ETV6 (Homo sapiens, UniProt P41212 1-452)
# ETV6, sequence (P41212 whole entry): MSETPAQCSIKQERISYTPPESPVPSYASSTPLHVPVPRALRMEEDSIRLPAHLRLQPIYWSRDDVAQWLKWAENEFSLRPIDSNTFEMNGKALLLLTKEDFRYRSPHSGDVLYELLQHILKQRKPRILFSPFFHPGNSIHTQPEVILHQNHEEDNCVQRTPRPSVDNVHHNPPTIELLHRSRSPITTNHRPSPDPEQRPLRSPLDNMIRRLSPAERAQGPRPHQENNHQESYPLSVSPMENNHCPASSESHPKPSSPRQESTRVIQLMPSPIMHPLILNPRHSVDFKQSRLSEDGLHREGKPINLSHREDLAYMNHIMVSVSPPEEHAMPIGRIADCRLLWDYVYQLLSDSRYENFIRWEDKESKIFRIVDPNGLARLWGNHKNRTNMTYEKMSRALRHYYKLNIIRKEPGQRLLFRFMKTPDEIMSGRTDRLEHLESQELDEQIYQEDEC
# Outline: as §1
sequence,measurement,setting,value
TCGAAC,binding signal,ELK1,"1.01 fold enrichment (6-mer frequency, TF over GST control)"
same,binding signal,GABPA,"1.02 fold enrichment (6-mer frequency, TF over GST control)"
same,binding signal,ELF1,"1.09 fold enrichment (6-mer frequency, TF over GST control)"
same,binding signal,EHF,"1.07 fold enrichment (6-mer frequency, TF over GST control)"
same,binding signal,SPIB,"1.03 fold enrichment (6-mer frequency, TF over GST control)"
same,binding signal,ELK3,"1.06 fold enrichment (6-mer frequency, TF over GST control)"
same,binding signal,ELF4,"1.01 fold enrichment (6-mer frequency, TF over GST control)"
same,binding signal,ELK4,"1.05 fold enrichment (6-mer frequency, TF over GST control)"
same,binding signal,ETV2,"1.03 fold enrichment (6-mer frequency, TF over GST control)"
same,binding signal,ELF3,"1.05 fold enrichment (6-mer frequency, TF over GST control)"
same,binding signal,ERF,"1.07 fold enrichment (6-mer frequency, TF over GST control)"
same,binding signal,ETV3L,"1.07 fold enrichment (6-mer frequency, TF over GST control)"
same,binding signal,ETV7,"1.04 fold enrichment (6-mer frequency, TF over GST control)"
same,binding signal,ETV6,"1 fold enrichment (6-mer frequency, TF over GST control)"
